# Measured values from PubChem BioAssay.
# Calls of active or inactive are those of the source.
# How the values were obtained:
# [1] = tested on: PRMT1 (protein arginine N-methyltransferase 1); assay: PRMT1 binders on small-molecule microarrays, primary screen, biochemical, small-molecule microarray, 635 nm fluorescence (AID 1088); conditions: small-molecule microarray binding, higher = more signal;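 note: binding of Prmt1 protein to compounds spotted on small-molecule microarray slides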
# [2] = yeast growth modulation, basal conditions, primary screen, YJM789 clinical isolate, OD600, 24 h (AID 1089);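 note: growth of clinical yeast isolate S. cerevisiae YJM 789 seeded 1000 cells per well; test concentration not given here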; conditions: S. cerevisiae YJM789 growth, higher = more signal, called active from +8 up or from −8 down
# [3] = fission yeast growth modulation, primary screen, strain 972, OD600, 24 h, no modulator (AID 1090);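 note: basal condition with compound alone and no growth modifier present; test concentration not given here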; conditions: S. pombe 972 growth, higher = more signal, called active from +8 up or from −8 down
# [4] = S. cerevisiae growth modulation with rapamycin, primary screen, strain BY4716, OD600, 96 h (AID 1091); conditions: higher = more signal, called active from +8 up or from −8 down; note: test concentration not given here
# [5] = target: Torsin-1A-interacting protein 2 (Homo sapiens) (UniProt Q8NFQ8); assay: LULL1 binders on small-molecule microarray, primary screen, cell lysate, human LULL1 lysate, 635/667 nm fluorescence (AID 1092); conditions: hLULL1 lysate binding, 635 nm fluorescence, higher = more signal;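 note: probe is lysate of COS7 cells overexpressing human LULL1; score merges per-feature 667 nm fluorescence with signal-to-noise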
# Chain of Torsin-1A-interacting protein 2 (Homo sapiens) (Q8NFQ8 whole entry, looked up): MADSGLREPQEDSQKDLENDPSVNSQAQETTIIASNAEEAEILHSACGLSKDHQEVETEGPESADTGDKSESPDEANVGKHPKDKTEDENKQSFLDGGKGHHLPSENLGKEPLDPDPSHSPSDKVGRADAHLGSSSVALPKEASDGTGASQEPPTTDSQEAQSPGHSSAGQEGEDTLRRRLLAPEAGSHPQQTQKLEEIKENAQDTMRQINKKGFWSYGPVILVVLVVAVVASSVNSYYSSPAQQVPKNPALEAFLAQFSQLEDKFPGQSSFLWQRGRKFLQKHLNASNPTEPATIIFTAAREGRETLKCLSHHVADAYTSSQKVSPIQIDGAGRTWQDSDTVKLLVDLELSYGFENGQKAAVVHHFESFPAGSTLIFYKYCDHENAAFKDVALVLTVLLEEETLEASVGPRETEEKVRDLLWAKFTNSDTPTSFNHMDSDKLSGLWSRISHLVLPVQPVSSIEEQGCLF
# [6] = E. coli growth modulation, two-sided OD650, primary screen, E. coli filamentation project, strain DRC41, 24 h (AID 1093); conditions: OD650, 24 h, higher = more signal, called active from +8 up or from −8 down;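 note: MC1000 strain lacking acrAB efflux and sulA so SOS filamentation is blocked; test concentration not given here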
# [7] = small-molecule microarray binders of probe aLefty2, primary screen, biochemical, biotinylated probe, 635/667 nm fluorescence (AID 1094); conditions: higher = more signal;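 note: score merges spot fluorescence near 667 nm with spot signal-to-noise ratio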
# [8] = tested on: Noggin (protein binding on small-molecule microarray); assay: Noggin binders on small-molecule microarray, primary screen, biochemical, 635/667 nm fluorescence (AID 1095); conditions: 635 nm fluorescence, higher = more signal;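 note: score merges 667 nm feature fluorescence with signal to noise over triplicate slides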
# [9] = target: Neurogenic locus notch homolog protein 3 (Homo sapiens) (UniProt Q9UM47); assay: NOTCH3 binders on small-molecule microarray, primary screen, biochemical, 635/667 nm fluorescence (AID 1096); conditions: NOTCH3 binding, 635 nm fluorescence, higher = more signal
# Chain of Neurogenic locus notch homolog protein 3 (Homo sapiens) (Q9UM47 whole entry, looked up): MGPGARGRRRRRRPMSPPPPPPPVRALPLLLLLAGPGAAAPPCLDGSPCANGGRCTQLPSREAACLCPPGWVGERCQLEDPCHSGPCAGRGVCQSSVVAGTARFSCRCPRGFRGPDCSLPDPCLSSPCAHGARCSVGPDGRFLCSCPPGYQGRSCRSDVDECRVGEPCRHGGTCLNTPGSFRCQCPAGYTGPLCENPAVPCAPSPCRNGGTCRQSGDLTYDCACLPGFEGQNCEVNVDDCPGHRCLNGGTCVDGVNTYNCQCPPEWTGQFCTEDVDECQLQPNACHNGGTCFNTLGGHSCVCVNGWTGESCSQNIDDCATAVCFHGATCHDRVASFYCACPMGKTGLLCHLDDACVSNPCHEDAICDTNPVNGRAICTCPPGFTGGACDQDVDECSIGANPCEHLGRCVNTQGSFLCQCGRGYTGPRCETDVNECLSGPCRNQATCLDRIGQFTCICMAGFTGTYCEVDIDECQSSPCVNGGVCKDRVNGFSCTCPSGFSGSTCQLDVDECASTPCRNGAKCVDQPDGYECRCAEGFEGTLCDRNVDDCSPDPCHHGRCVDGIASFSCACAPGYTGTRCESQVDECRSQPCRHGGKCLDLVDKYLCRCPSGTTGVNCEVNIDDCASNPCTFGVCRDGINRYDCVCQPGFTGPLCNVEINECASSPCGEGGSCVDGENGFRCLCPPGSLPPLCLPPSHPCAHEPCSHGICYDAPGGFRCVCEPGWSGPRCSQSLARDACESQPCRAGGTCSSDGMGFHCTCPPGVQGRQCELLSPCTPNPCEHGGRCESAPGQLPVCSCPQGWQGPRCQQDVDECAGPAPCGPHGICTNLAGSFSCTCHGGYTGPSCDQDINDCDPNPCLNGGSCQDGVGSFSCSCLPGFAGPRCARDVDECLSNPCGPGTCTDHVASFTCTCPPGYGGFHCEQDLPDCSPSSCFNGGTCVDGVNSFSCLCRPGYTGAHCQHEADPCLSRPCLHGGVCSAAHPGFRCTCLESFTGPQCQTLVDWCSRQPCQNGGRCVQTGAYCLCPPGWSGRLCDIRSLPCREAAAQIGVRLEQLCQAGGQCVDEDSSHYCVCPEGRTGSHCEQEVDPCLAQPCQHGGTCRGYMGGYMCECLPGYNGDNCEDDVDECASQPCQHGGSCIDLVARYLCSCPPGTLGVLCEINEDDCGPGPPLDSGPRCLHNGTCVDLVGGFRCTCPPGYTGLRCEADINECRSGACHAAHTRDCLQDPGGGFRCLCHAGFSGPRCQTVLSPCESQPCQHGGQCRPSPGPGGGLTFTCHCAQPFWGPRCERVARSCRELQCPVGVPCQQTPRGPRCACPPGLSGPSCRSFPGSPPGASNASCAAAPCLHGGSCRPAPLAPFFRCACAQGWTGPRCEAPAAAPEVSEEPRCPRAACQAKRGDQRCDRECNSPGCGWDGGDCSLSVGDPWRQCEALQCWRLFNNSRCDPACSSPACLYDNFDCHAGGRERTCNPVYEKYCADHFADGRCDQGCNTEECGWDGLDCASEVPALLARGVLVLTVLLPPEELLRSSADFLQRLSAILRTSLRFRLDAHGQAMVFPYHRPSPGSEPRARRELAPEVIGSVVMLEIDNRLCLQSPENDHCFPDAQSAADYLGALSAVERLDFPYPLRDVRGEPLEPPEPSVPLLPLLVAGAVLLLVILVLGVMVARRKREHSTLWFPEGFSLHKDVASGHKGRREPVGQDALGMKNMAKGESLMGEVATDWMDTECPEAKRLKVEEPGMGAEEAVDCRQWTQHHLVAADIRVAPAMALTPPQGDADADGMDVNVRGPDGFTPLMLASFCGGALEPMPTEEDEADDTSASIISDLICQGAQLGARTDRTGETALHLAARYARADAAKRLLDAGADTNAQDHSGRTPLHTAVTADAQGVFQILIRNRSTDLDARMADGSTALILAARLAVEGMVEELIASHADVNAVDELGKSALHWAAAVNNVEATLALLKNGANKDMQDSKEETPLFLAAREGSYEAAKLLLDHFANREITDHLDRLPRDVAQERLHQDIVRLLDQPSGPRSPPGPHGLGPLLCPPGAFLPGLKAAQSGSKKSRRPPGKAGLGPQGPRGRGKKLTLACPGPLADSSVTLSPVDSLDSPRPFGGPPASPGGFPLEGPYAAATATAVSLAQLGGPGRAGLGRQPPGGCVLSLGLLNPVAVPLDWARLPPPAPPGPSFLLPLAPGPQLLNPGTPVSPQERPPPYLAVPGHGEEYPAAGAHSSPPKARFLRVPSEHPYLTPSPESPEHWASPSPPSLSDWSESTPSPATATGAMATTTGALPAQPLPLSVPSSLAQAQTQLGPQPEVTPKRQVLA
# [10] = small-molecule microarray binders of probe aEGFR, primary screen, biochemical, biotinylated probe, 635/667 nm fluorescence (AID 1097); conditions: higher = more signal;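 note: probe is a biotinylated anti-EGFR antibody binding compounds printed on slides; score combines fluorescence near 667 nm and signal to noise of each spot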
# [11] = tested on: Plasmodium falciparum Sir2 (PF13_0152, Sir2A); assay: pfSir2 binders on small-molecule microarrays, primary screen, biochemical, small-molecule microarray, 635 nm fluorescence (AID 1098); conditions: small-molecule microarray binding, fluorescence 635 nm; higher = more signal;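 note: score merges spot fluorescence intensity with its signal-to-noise ratio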
# [12] = small-molecule microarray binders of probe aDKK1, primary screen, biochemical, biotinylated probe, 635/667 nm fluorescence (AID 1099); conditions: higher = more signal;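 note: score merges 667nm spot fluorescence with signal to noise across triplicate slides; reference of the scale not given here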
# [13] = small-molecule microarray binders of probe aCHRDL2, primary screen, biochemical, biotinylated probe, 635/667 nm fluorescence (AID 1100); conditions: higher = more signal
# [14] = splicing luciferase reporter signal modulators, primary screen, spliceosome inhibition project, cell-based, HEK293, splice +/- reporter (AID 1101); conditions: luminescence, 24 h, higher = more signal, called active from +8 up or from −8 down;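 note: HEK293 cells carrying a splicing-competent luciferase reporter gene; test concentration not given here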
# [15] = target: Fibroblast growth factor 10 (Homo sapiens) (UniProt O15520); assay: FGF10 binders on small-molecule microarrays, primary screen, biochemical, small-molecule microarray, 635 nm fluorescence (AID 1102); conditions: FGF10 binding, fluorescence 635 nm, higher = more signal
# Chain of Fibroblast growth factor 10 (Homo sapiens) (O15520 whole entry, looked up): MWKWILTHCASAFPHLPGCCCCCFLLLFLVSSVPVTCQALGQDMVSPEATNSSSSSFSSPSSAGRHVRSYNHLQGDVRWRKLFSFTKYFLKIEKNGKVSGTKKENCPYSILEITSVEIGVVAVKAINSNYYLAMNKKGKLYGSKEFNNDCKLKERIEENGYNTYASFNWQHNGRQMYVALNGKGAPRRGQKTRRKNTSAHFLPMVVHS
# [16] = tested on: glycogen synthase kinase-3 (GSK3A per assay name; protocol says GSK3B); assay: GSK3 binders on small-molecule microarrays, primary screen, biochemical, small-molecule microarray, 635 nm fluorescence, GSK3A (AID 1103); conditions: small-molecule microarray binding, fluorescence 635 nm; higher = more signal; note: the record names both GSK3A and GSK3B
# [17] = target: Epidermal growth factor receptor (Homo sapiens) (UniProt P00533); assay: EGFR binders on small-molecule microarrays, primary screen, biochemical, small-molecule microarray, 635 nm fluorescence (AID 1104); conditions: EGFR binding, higher = more signal;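 note: score merges 667 nm emission intensity with spot signal to noise over triplicate slides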
# Chain of Epidermal growth factor receptor (Homo sapiens) (P00533 whole entry, looked up): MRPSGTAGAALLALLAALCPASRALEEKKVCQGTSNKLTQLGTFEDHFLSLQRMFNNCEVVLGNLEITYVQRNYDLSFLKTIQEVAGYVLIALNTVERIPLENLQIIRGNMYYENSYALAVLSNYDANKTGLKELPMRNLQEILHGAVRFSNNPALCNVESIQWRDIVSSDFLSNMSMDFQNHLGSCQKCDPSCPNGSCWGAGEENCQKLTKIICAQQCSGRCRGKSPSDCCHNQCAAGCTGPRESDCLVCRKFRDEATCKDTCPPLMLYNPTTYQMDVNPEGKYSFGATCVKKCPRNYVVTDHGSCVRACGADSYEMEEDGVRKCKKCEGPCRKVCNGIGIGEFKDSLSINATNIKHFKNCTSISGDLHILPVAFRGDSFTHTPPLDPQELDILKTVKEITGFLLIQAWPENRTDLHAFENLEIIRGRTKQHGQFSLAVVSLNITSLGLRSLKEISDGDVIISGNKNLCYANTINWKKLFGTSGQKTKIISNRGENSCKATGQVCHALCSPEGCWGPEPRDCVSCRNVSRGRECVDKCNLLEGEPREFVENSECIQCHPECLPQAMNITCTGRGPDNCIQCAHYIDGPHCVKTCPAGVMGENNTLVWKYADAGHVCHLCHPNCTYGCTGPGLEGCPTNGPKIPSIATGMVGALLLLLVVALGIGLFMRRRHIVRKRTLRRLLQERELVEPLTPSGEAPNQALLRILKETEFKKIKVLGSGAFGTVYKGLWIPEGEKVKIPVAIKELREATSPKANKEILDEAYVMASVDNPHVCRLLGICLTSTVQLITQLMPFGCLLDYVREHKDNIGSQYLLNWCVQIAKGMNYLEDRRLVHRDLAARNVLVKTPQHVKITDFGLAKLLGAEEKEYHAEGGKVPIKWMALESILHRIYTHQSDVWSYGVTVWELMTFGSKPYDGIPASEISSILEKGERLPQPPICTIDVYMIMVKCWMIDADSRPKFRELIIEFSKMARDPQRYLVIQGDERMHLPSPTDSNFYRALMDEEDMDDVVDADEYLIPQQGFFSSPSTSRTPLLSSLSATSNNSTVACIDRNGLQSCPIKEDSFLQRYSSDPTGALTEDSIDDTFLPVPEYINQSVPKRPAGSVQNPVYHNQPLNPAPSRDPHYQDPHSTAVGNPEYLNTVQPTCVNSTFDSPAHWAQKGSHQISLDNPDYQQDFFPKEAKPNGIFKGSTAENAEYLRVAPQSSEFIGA
# [18] = target: Follistatin-related protein 3 (Homo sapiens) (UniProt O95633); assay: FSTL3 binders on small-molecule microarrays, primary screen, biochemical, small-molecule microarray, 635 nm fluorescence (AID 1105); conditions: FSTL3 binding, higher = more signal;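 note: score merges emission near 667 nm and signal to noise per printed spot across three slides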
# Chain of Follistatin-related protein 3 (Homo sapiens) (O95633 whole entry, looked up): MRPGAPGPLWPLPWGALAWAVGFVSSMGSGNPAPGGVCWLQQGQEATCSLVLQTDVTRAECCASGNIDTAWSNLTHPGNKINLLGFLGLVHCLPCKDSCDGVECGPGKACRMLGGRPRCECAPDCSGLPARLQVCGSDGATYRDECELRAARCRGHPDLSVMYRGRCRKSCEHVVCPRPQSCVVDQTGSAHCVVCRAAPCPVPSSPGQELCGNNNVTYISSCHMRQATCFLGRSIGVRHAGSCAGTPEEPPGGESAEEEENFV
# [19] = target: Dickkopf-related protein 1 (Homo sapiens) (UniProt O94907); assay: DKK1 binders on small-molecule microarrays, primary screen, biochemical, small-molecule microarray, 635 nm fluorescence scan (AID 1106); conditions: DKK1 binding, higher = more signal;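 note: score merges emission near 667 nm with signal to noise over three replicate slides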
# Chain of Dickkopf-related protein 1 (Homo sapiens) (O94907 whole entry, looked up): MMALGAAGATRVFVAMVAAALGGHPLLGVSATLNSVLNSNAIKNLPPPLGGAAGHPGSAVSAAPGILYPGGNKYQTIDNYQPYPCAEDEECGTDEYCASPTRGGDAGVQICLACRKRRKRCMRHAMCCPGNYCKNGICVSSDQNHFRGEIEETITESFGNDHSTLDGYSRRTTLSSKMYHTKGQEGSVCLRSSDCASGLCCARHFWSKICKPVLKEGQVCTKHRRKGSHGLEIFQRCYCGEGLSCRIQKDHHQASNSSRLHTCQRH
# [20] = tested on: Inhibin beta A chain (activin A); assay: INHBA (activin A) binders on microarrays, primary screen, biochemical, small-molecule microarray, 635 nm fluorescence scan (AID 1107); conditions: small-molecule microarray binding, higher = more signal;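 note: mouse activin A protein probed at 4.33 µg/mL on printed slides; score merges bound-protein fluorescence near 667 nm with spot signal-to-noise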
SMILES,composite z-score [1],z-score [2],z-score [3],z-score [4],composite z-score [5],z-score [6],composite z-score [7],composite z-score [8],composite z-score [9],composite z-score [10],composite z-score [11],composite z-score [12],composite z-score [13],z-score [14],composite z-score [15],composite z-score [16],composite z-score [17],composite z-score [18],composite z-score [19],composite z-score [20]
COc1ccc([Si](C)(C)[C@@H]2[C@@H](CC(=O)N3Cc4ccccc4C[C@H]3CO)O[C@]3(C(=O)N(Cc4ccc(N5CCC5=O)cc4)c4ccccc43)[C@H]2C)cc1,1.55,0.68 (inactive),1.02 (inactive),3.23 (inactive),2.77,0.409 (inactive),-0.0945,1.32,1.14,-0.0954,1.16,-0.259,-0.1,-1.12 (inactive),0.46,0.852,0.744,1.06,0.644,0.331
COc1ccc(C(=O)Nc2cccc(CN3C(=O)[C@]4(O[C@H](CCn5cc([C@H](O)c6ccccc6)nn5)[C@@H]([Si](C)(C)c5ccc(OC)cc5)[C@@H]4C)c4ccccc43)c2)cc1,0.682,-0.228 (inactive),-1.99 (inactive),0.678 (inactive),1.38,1.48 (inactive),-0.0674,0.383,0.889,-0.128,0.758,0.224,0.265,-2.49 (inactive),0.26,-0.266,-0.339,0.31,-0.132,1.41
Cc1cccc([C@H]2C[C@H]3C(Br)=C[C@@H]2C(=O)[C@]32CO2)c1,-0.373,-0.749 (inactive),-20.5 (active),-1.2 (inactive),-0.831,0.779 (inactive),-0.0416,-0.329,-0.867,-0.626,-0.256,-0.423,-0.0607,-0.517 (inactive),-0.711,-0.869,-0.0431,-0.412,0.404,1.37
CCOC(=O)C1=CCC(c2ccco2)N(S(=O)(=O)c2ccc(C)cc2)C1 (stereo not given),1.08,-0.949 (inactive),-0.0107 (inactive),-0.013 (inactive),2.62,0.322 (inactive),0.18,0.637,1.08,0.0357,1.04,0.363,-0.0042,0.0407 (inactive),1.12,1.3,0.422,1.22,0.49,1.35
COCCOC(=O)N1C(=O)[C@@]2(c3cc(C#Cc4ccc(OC)cc4)ccc31)[C@H](c1ccc(OCCO)cc1)N1[C@H](c3ccccc3)[C@H](c3ccccc3)OC(=O)[C@H]1[C@@H]2C(=O)Nc1nc2ccccc2s1,1.14,1.77 (inactive),1.43 (inactive),1.96 (inactive),2.2,1.82 (inactive),0.188,0.55,0.95,-0.0437,0.181,0.636,0.533,-0.697 (inactive),1.06,0.506,0.397,0.805,0.154,0.598
O=C1C[C@@](C(=O)NCC(F)(F)F)(c2ccc([N+](=O)[O-])cc2)[C@@H](c2ccc(CO)cc2)N1CC12CC3CC(CC(C3)C1)C2,1.55,0.263 (inactive),-1.03 (inactive),1.77 (inactive),2.05,-0.49 (inactive),0.426,1.26,0.614,0.751,1.4,1.09,0.957,-2.11 (inactive),1.44,1.07,1.13,1.03,0.927,0.469
C[C@]1(C(=O)NCCN2CCOCC2)c2ccccc2C(=O)N(Cc2cc(F)cc(C(F)(F)F)c2)[C@H]1c1ccc(CO)cc1,1.49,0.006 (inactive),0.487 (inactive),-0.837 (inactive),3.36,1.47 (inactive),-0.0511,0.463,0.572,-0.142,1.81,-0.0342,0.841,-0.0156 (inactive),-0.134,-0.626,-1.01,-0.0362,-0.876,0.59
CC(C)(C)OC(=O)CC[C@]1(C(=O)N2CCCCC2)COC(c2ccc(OCCCO)cc2)=N1,1.47,-1.1 (inactive),-0.878 (inactive),-1.57 (inactive),3.57,0.992 (inactive),0.066,0.318,0.79,-0.0139,1.7,0.14,0.48,-0.527 (inactive),1.54,1.29,0.101,0.324,-0.421,0.567
[N-]=[N+]=NCc1ccccc1[C@H]1OC(c2ccc(OCCCO)cc2)=N[C@@]1(CCS(=O)(=O)c1ccccc1)C(=O)NCc1ccccc1,1.55,1.47 (inactive),0.431 (inactive),4.54 (inactive),3.11,1.28 (inactive),0.455,0.605,1.13,0.706,1.26,1.65,0.743,0.118 (inactive),1.06,1.29,0.333,0.819,-0.0778,0.447
C=C(COC)/C(=C/C[C@H](OC(C)=O)c1cccc(OCCO)c1)c1cnc2ccccc2c1,1.53,1.25 (inactive),-0.0332 (inactive),1.03 (inactive),2.18,-0.094 (inactive),-0.0415,1.64,1.04,-0.0267,1.38,-0.0559,0.0794,0.344 (inactive),1.51,0.965,0.771,1.58,0.83,1.75
